The source of these data is PubChem BioAssay (NCATS).

Records with an inconclusive call do not appear. A number with no mark means an inactive call. Calls of active or inactive are those of the source. Calls come from the whole dose curve; as a rule, active = well fitted inhibition curve with a large enough effect; inconclusive = small, poorly fitted or top-dose-only effect; inactive = flat fitted curve, though single readings scatter.
% is set by controls: 0 for no effect and ±100 for the full control effect.

This experiment in a line: P-glycoprotein substrates identified in KB-8-5-11 adenocarcinoma cell line, qHTS therapeutic library screen (AID 1346987). Note: nearly all actives have a fitted effect of over 65% in size. The note with it: KB-8-5-11 (P-gp overexpressing) viability, CellTiter-Glo, 72 h; series mostly up to 44.5 µM; activity change, negative = cytotoxicity: at the top concentration. From the text:
The ATP-binding cassette transporters P-glycoprotein (P-gp) is known to limit brain penetration of many chemotherapy drugs. […] As such, we developed a high-throughput screen (HTS) to identify substrates of P-gp from a series of chemical libraries including the National Center for Advancing Translational Sciences Pharmaceutical Collection NPC, 2,816 compounds), testing a total of 10,804 compounds, most of which have known mechanisms of action. We used the CellTiter-Glo viability assay to test library compounds against the parental KB-3-1 human cervical adenocarcinoma cell line and the colchicine-selected sub-line KB-8-5-11 that over-expresses P-gp. KB-8-5-11 cells were also tested in the presence of a P-gp inhibitor (tariquidar) to assess reversability of transporter-mediated resistance. Of the tested compounds, a total of 90 P-gp substrates were identified including 55 newly identified P-gp substrates. Substrates were confirmed using an orthogonal killing assay against HEK-293 cells transfected with P-gp. As exemplars, we confirmed that […] (cyclin-dependent kinase inhibitor); AT9283, (Janus kinase 2/3 inhibitor); ispinesib (kinesin spindle protein inhibitor); gedatolisib (PKI-587, phosphoinositide 3-kinase/mammalian target of rampamycin inhibitor); GSK-690693 (AKT inhibitor); and KW-2478 (heat shock protein 90 inhibitor) were substrates , and direct ATPase stimulation was assessed. ABCG2 was also found to confer high levels of resistance to AT9283, GSK-690693 and gedatolisib, while ispinesib, AT7519 and KW-2478 were weaker substrates.
The HeLa derivative cell line, KB-3-1, and its colchicine-selected, P-gp-overexpressing subline, KB-8-5-11 were maintained in DMEM with 10% FCS and Pen/Strep with glutamine at 37 degree C in 5% CO2. For KB-8-5-11 cells, colchicine was added to the medium at a concentration of 100 ng/mL. HEK-293 cells transfected with empty vector (pcDNA) or vector containing human ABCB1 (MDR-19) or ABCG2 (R-5) have been described previously (Robey, Lin, Qiu, Chan & Bates, 2011) and were maintained in EMEM supplemented with 10% FCS, Pen/Strep and glutamine with 2 mg/ml G418 to select for the expression of the transporter. Cultures were confirmed to be free of mycoplasma infection using the MycoAlert Mycoplasma Detection Kit (Lonza, Walkersville, MD). For the screen, assay medium was identical to culture medium except for KB-8-5-11 where colchicine was excluded from the medium.
All cell lines were plated into 1536-well plates at 500 cells/well in 5 uL media. Compounds were then pinned in dose-response using a 1536-head pin tool (Kalypsis, San Diego, CA) and plates were incubated at 37 degree C in 5% CO2 for an additional 72 h. CellTiter-Glo reagent (Promega) was dispensed into the wells, incubated for 5 min and luminescence was read on a ViewLux instrument (Perkin-Elmer). Cytotoxic compounds were defined as those that yielded a curve class of -1.1, -1.2, -2.1, -2.2, -2.3, or -2.4, a maximum response of >50% and an AC50 of < 10 uM. Cherry-picked hits from screening analysis were tested with both the KB pair of cell lines, and the pcDNA (empty vector control) and MDR-19 (P-gp overexpressing) pair were tested, in the absence and presence of tariquidar.
On the technique in general: qHTS replaces the single test concentration by a dilution series.
Regarding `CCCCCCCC(=O)OCC(O)CO` (stereo not given), the “activity change, negative = cytotoxicity” value is 11.1%. For the compound `CC(=O)N(CC(O)CO)c1c(I)c(C(=O)NCC(O)CO)c(I)c(C(=O)NCC(O)CO)c1I` (stereo not given), the “activity change, negative = cytotoxicity” value is -8.05%.

As for `O=c1[nH]c(=O)n([C@H]2C[C@H](O)[C@@H](CO)O2)cc1I`, the “activity change, negative = cytotoxicity” value is -6.04% [at 17.3 µM]. `CCCCCCCCCCOc1cc2c(=O)c(C(=O)OCC)c[nH]c2cc1OCC`: the “activity change, negative = cytotoxicity” value was -3.18%. As for `COc1ccc(O)cc1`, the “activity change, negative = cytotoxicity” value is -18%. Consider `Cc1cc(NC(=O)C2=C(O)c3ccccc3S(=O)(=O)N2C)no1`, for which the “activity change, negative = cytotoxicity” value is -5.71%. Regarding `CC(C)c1cc2c(cc1S(=O)(=O)O)[C@@]1(C)CCC[C@@](C)(C(=O)O)[C@@H]1CC2`, the “activity change, negative = cytotoxicity” value was -2.19%. On to `CC(=O)OCC(COC(C)=O)OC(C)=O`, for which the “activity change, negative = cytotoxicity” value was 8.5%. In the case of `CCOC(=O)c1cccnc1`, the “activity change, negative = cytotoxicity” value is -0.471%.

Take `Cc1ccc(S(=O)(=O)NC(=O)NC2CCCCC2)cc1`: the “activity change, negative = cytotoxicity” value is -0.846%. On to `CCN(CC)CCc1nc(-c2ccccc2)no1`, for which the “activity change, negative = cytotoxicity” value is 10% [at 17.3 µM]. For `NC(=O)CC[C@@H](N)C(=O)O`, the “activity change, negative = cytotoxicity” value is -4.17%. For `CC(=O)N(CC(O)CN(C(C)=O)c1c(I)c(C(=O)NCC(O)CO)c(I)c(C(=O)NCC(O)CO)c1I)c1c(I)c(C(=O)NCC(O)CO)c(I)c(C(=O)NCC(O)CO)c1I` (stereo not given), the “activity change, negative = cytotoxicity” value is -10.9% [at 17.3 µM]. As to `CC[C@H](C)[C@H](N)C(=O)O`, the “activity change, negative = cytotoxicity” value was 7.19%.

For `Nc1ncnc2c1ncn2[C@@H]1O[C@H](COP(=O)(O)O)[C@@H](O)[C@H]1O`, the “activity change, negative = cytotoxicity” value is -2.03%.

`C=CCN1C[C@H](C(=O)N(CCCN(C)C)C(=O)NCC)C[C@@H]2c3cccc4[nH]cc(c34)C[C@H]21`: the “activity change, negative = cytotoxicity” value is 9.28%. Take `CC(=O)Nc1ccc(OCCOCCOc2ccc(NC(C)=O)cc2)cc1`: the “activity change, negative = cytotoxicity” value is 4.27%. Consider `COc1nccnc1NS(=O)(=O)c1ccc(N)cc1`, for which the “activity change, negative = cytotoxicity” value was -0.925%. Regarding `CCCCCCCCCCCCCCCCC(C(=O)O)C(O)(CC(=O)O)C(=O)O` (stereo not given), the “activity change, negative = cytotoxicity” value is -8.25%. On to `NS(=O)(=O)c1cc(-c2nn[nH]n2)c(NCc2cccs2)cc1Cl`, for which the “activity change, negative = cytotoxicity” value was -5.61%.

Consider `FC(F)(F)C(Cl)Br` (stereo not given), for which the “activity change, negative = cytotoxicity” value is -5.5%. Still for that read-out and setting: with `O=C(NCCCN1CCOCC1)c1ccc(Cl)cc1` the figure was 0.731%. Same read-out and setting: with `C[C@@H]1O[C@@H](OC[C@H]2O[C@@H](Oc3c(-c4ccc(O)c(O)c4)oc4cc(O)cc(O)c4c3=O)[C@H](O)[C@@H](O)[C@@H]2O)[C@H](O)[C@H](O)[C@H]1O` the figure was 29.3%. As to `O=C(O)CCCc1ccccc1`, the call was inactive.

For the compound `O=C1c2ccccc2C(=O)C1c1ccc(Br)cc1`, the “activity change, negative = cytotoxicity” value is -0.579%. On to `CNc1c2c(nn1C)CCCC2`, for which the “activity change, negative = cytotoxicity” value was 16.3%. As to `Nc1ccc(S(=O)(=O)c2ccc(N)cc2)cc1`, the “activity change, negative = cytotoxicity” value was -12.3%.

Turning to `CC(=O)N1C[C@H](O)C[C@H]1C(=O)O`, the “activity change, negative = cytotoxicity” value is -1.2%. `C[C@@H](N)C(=O)O`: the “activity change, negative = cytotoxicity” value was -15.5%.

As to `O=c1[nH]c(=O)c2ccccc2o1`, the “activity change, negative = cytotoxicity” value was -1.92%. Regarding `CC(=O)OCC(=O)[C@@]1(O)CC[C@H]2[C@@H]3CCC4=CC(=O)C=C[C@]4(C)[C@@]3(F)[C@@H](O)C[C@@]21C`, the “activity change, negative = cytotoxicity” value is 3.32% [at 17.3 µM].

Turning to `CC(C(=O)O)c1ccc2c(c1)Cc1cccnc1O2` (stereo not given), the “activity change, negative = cytotoxicity” value was -3.38%. As for `N[C@@H](Cc1ccc(O)cc1)C(=O)O`, the “activity change, negative = cytotoxicity” value was 1.57%. Still for that read-out and setting: with `Cn1c([N+](=O)[O-])cnc1COC(N)=O` the figure was 6.5%; with `CNCc1ccccc1`, 10%; with `COC(=O)c1cccnc1`, -8.59%. Regarding `CC(=O)NCc1c(I)c(NC(C)=O)c(I)c(C(=O)O)c1I`, the “activity change, negative = cytotoxicity” value was 15.7%. For the compound `Cc1cc(C)c(NC(=O)CN(CC(=O)O)CC(=O)O)c(C)c1Br`, the “activity change, negative = cytotoxicity” value is 9.98%. `C=CCNC(N)=S`: the “activity change, negative = cytotoxicity” value was -4.94%. For the compound `C[n+]1ccccc1/C=N/O`, the “activity change, negative = cytotoxicity” value is 1.73% [at 17.3 µM].
